The structures appear in SMILES notation. Values joined by “and” are separate entries in the source; they are usually repeats but may differ in a detail not shown here. Equal entries are not always repeated. Results filed as inconclusive are left out. Values without a mark were called inactive. Active and inactive are the calls of the source. Calls follow the shape of the dose curve; as a rule, active = well fitted curve in the direction sought with a large enough effect; inconclusive = small, poorly fitted or top-dose-only effect, or another doubt; inactive = no such curve, though single readings can be large; an effect the other way counts as inactive or inconclusive.

Assay [1] has as its target Cellular tumor antigen p53 (Homo sapiens) (UniProt P04637). The assay is described as follows: Primary qHTS for small molecule compounds that upregulate eGFP-tagged delta133p53alpha (in N-terminal) cells. (AID 2060322). Also: nearly all actives have a fitted effect of over 75% in size.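 As to activation: cells pre-induced with doxycycline then dosed without doxycycline; series mostly up to about 56 µM; 0% = DMSO vehicle and 100% = reference activator.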 As to conditions: NCI-H358 eGFP-delta133p53alpha fluorescence, 24 h; activation: active compounds read high. Put shortly:
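NCI-H358 cells pre-induced 24 h with 10 ng/ml doxycycline for eGFP-delta133p53alpha, plated dox-free and exposed 24 h at 37C to titrated compounds. Fixed, Hoechst-stained; gated GFP peak intensity by laser scanning cytometry, normalized to DMSO (0%) and 57.5 uM 5-azacytidine (100%).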
Background: qHTS replaces the single test concentration by a dilution series.

Assay [2] in a line: BET inhibitor-based combinations targeting novel dependencies in MECOM-rearranged (r) AML: SET-2 cell line (AID 2202231). Also: nearly all actives have a fitted effect of over 35% in size.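 As to viability: plate controls were DMSO treated cells for no effect and wells without cells for full effect.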 The conditions noted are these: SET-2 AML cells viability, CellTiter-Glo luminescence, 48 h; viability: active compounds read low, concentration not given here. Put shortly:
(§1)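 Each compound was tested at eleven concentrations on cells seeded at 500/well. After two days' incubation, ATP-based luminescence reported viability; responses relative to DMSO and blank wells yielded AUC and cell-line-centred Z-AUC.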
(ATP-based viability assays read luminescence as a measure of living cells.)

Assay [3] in a line: BET inhibitor-based combinations targeting novel dependencies in MECOM-rearranged (r) AML: MV-4-11 cell line (AID 2202233). Also: nearly all actives have a fitted effect of over 45% in size. Put shortly:
(§2)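 First, 500 cells per well were seeded; next, drugs were pinned as 11-point doses; then plates sat 48 hr in the incubator; finally CellTiter-Glo was added and luminescence read, with AUC and Z-AUC computed.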

Assay [4] is described as follows: BET inhibitor-based combinations targeting novel dependencies in MECOM-rearranged (r) AML: HNT-34 cell line (AID 2202234). Also: nearly all actives have a fitted effect of over 35% in size. Put shortly:
as §2

Assay [5] is described as follows: BET inhibitor-based combinations targeting novel dependencies in MECOM-rearranged (r) AML: UCSD-AML1 cell line (AID 2202235). Also: nearly all actives have a fitted effect of over 40% in size. Put shortly: as §2
The nature of assay [6]: BET inhibitor-based combinations targeting novel dependencies in MECOM-rearranged (r) AML: AML-191 cell line (AID 2202236; also: nearly all actives have a fitted effect of over 35% in size). Put shortly: as §1
Assay [7] is described as follows: BET inhibitor-based combinations targeting novel dependencies in MECOM-rearranged (r) AML: AML-194 cell line (AID 2202237; also: nearly all actives have a fitted effect of over 40% in size). In short, it runs like this: as §1
Assay [8] can be described thus: BET inhibitor-based combinations targeting novel dependencies in MECOM-rearranged (r) AML: OCI-AML3 cell line (AID 2202232). Also: nearly all actives have a fitted effect of over 35% in size. The conditions noted are these: Potency: OCI-AML3 viability. Put shortly:
as §1
Potency is read from the fitted curve at half-maximal effect.

Chain of Cellular tumor antigen p53 (Homo sapiens) (P04637 whole entry, looked up): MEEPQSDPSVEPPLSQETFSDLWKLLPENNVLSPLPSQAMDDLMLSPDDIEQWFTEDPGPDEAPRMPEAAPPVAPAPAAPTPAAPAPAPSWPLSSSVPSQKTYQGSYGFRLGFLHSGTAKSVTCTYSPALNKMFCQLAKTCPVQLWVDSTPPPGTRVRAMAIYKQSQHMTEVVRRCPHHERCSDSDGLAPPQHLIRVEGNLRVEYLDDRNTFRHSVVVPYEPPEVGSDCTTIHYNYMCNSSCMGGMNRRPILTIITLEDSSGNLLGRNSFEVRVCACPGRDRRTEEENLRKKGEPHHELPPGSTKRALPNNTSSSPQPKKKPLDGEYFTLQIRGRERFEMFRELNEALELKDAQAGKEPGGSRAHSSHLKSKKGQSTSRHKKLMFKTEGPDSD

Regarding `Cc1cc2c(cc1CC(=O)c1sccc1S(=O)(=O)Nc1onc(C)c1Cl)OCO2`, the activation in assay [1] was -10% and -11%. Moreover, in assay [2], the viability (in general, a read-out of living cells in per cent, often relative to untreated cells) is 68.3%. Moreover, the Potency result in assay [3], in assay [4], in assay [5] and in assay [6] was “inactive” throughout.
For `O=C1NCCc2[nH]c(-c3ccncc3)cc21`, the Potency was 7.69 µM (active) in assay [1]; 3.72 µM (active) in assay [2]; 1.86 µM (active) in assay [3]; 3.32 µM (active) in assay [4]; 2.63 µM (active) in assay [5]; 1.66 µM (active) in assay [6]. The Potency in assay [7] was 2.63 µM (active).
Regarding `Nc1[nH]c(=O)ncc1F`, the activation in assay [1] was 10.9% and -17.3%. Besides, the viability in assay [2] is 119%. Also, the Potency result in assay [3], in assay [4], in assay [5], in assay [6] and in assay [7] was “inactive” each time.
Regarding `Oc1ccc(OCc2ccccc2)cc1`, the activation in assay [1] is -16.4% and -11.2%. In addition, in assay [2], the viability is 81.8%. The Potency in assay [3] is 9.34 µM (active).
In the case of `CN1C(=O)C[C@H](C(=O)N[C@@H](Cc2cnc[nH]2)C(=O)N2CCC[C@@H]2C(N)=O)NC1=O`, in assay [1], the activation is 8.59%. Also, in assay [2], the viability is 98.4%. In addition, the Potency in assay [8] is 18.6 µM (active); in assay [6], 20.9 µM (active). Moreover, the Potency entry in assay [5] and in assay [7] was “inactive” in each case.
For the molecule `CCC(=O)O[C@]1(C(=O)CCl)[C@@H](C)C[C@H]2[C@@H]3CCC4=CC(=O)C=C[C@]4(C)[C@@]3(F)[C@@H](O)C[C@@]21C`, the activation in assay [1] was 6.69% and -0.269%. Also, the viability in assay [2] was 97.3%. In addition, the Potency in assay [3] and in assay [4] was 20.9 µM (active) in each case. For the same molecule, in assay [5], the Potency result was “inactive”.
`CC1=C(CC(=O)O)c2cc(F)ccc2C1=Cc1ccc(S(C)=O)cc1` (configuration not stated): the activation in assay [1] is -21.9%. In addition, the viability in assay [2] was 104%. Besides, the Potency in assay [3] and in assay [4] was 18.6 µM (active) in each case. Besides, the Potency entry in assay [5] is “inactive”.
Consider `CC(N[C@H]1CCCC[C@H]1NC(=O)c1ccc(Cl)cc1)c1cccc2ccccc12` (some centres not stated), for which the activation in assay [1] is 3.01%. For the same molecule, the Potency was 26.3 µM (active) in assay [2]; 13.2 µM (active) in assay [3]; 11.8 µM (active) in assay [4]; 11.8 µM (active) in assay [5]; 11.8 µM (active) in assay [6]; 8.33 µM (active) in assay [7].
In the case of `CCOc1ccccc1N=Nc1c(C)[nH]n(-c2nc(-c3ccccc3)cs2)c1=O`, the activation in assay [1] was 25.3%. The viability in assay [2] is 118%. Moreover, the Potency result in assay [3], in assay [4], in assay [5], in assay [6] and in assay [7] was “inactive” in each case.
Turning to `CCN(CC)CCCCNc1ncc2cc(-c3cc(OC)cc(OC)c3)c(NC(=O)NC(C)(C)C)nc2n1`, the activation in assay [1] is 27.9%. Further, the Potency in assay [2] is 20.9 µM (active); in assay [8], 16.6 µM (active); in assay [4] it was 8.33 µM (active); in assay [7], 16.6 µM (active).
On to `Cc1cc(O)c2c(c1)C(=O)c1cccc(O)c1C2=O`, for which, in assay [1], the activation is 32.6%. Also, the viability in assay [2] was 116%. The Potency entry in assay [3], in assay [4], in assay [5], in assay [6] and in assay [7] was “inactive” in each case.
Turning to `CC(=O)OC1C(C)OC(Oc2c(-c3ccc(O)cc3)oc3cc(O)cc(O)c3c2=O)C(O)C1OC(C)=O` (configuration not stated), in assay [1], the activation was 34.7%. In addition, the viability in assay [2] was 114%. The Potency entry in assay [8], in assay [4] and in assay [7] was “inactive” each time.
Consider `C#CCN[C@@H]1CCc2ccccc21`, for which, in assay [1], the activation was -13.4% and -11.3%. Further, in assay [2], the viability was 116%. Besides, the Potency result in assay [3], in assay [4], in assay [5], in assay [6] and in assay [7] was “inactive” each time.
For the molecule `CN1CC[C@@H](c2c(O)cc(O)c3c(=O)cc(-c4ccccc4Cl)oc23)[C@@H](O)C1`, the Potency is 0.217 µM (active) in assay [1]; 0.525 µM (active) in assay [2]; 0.263 µM (active) in assay [8]; 0.417 µM (active) in assay [5]; 0.372 µM (active) in assay [6]; 0.417 µM (active) in assay [7].
In the case of `O=C(O)c1nc(=O)[nH]c(=O)[nH]1`, the activation in assay [1] was 3.67%. For the same molecule, in assay [2], the viability is 105%. Moreover, the Potency result in assay [3], in assay [4], in assay [5], in assay [6] and in assay [7] was “inactive” in each case.
For `CCN(CC)CCOc1ccc(Cc2ccccc2)cc1`, in assay [1], the activation is -6.69% and 6.46%. The Potency in assay [2] was 16.6 µM (active). Moreover, the Potency entry in assay [3], in assay [5] and in assay [7] was “inactive” in each case.
Take `CNC(=O)[C@H](Cc1ccccc1)NC(=O)[C@H](CC(C)C)[C@H](CSc1cccs1)C(=O)NO`: the activation in assay [1] is -8.09%. For the same molecule, the viability in assay [2] is 98.9%. The Potency in assay [3] is 7.42 µM (active); in assay [6] it was 13.2 µM (active). Moreover, the Potency result in assay [5] and in assay [7] was “inactive” each time.
For the molecule `NC(=O)c1ccc(I)c([N+](=O)[O-])c1`, the activation in assay [1] was 13.8%. Moreover, the viability in assay [2] is 105%. The Potency in assay [3] is 16.6 µM (active). Further, the Potency result in assay [5] and in assay [7] was “inactive” each time.
Take `COC(=O)C[C@](O)(CCCC(C)(C)O)C(=O)O[C@@H]1C(OC)=C[C@]23CCCN2CCc2cc4c(cc2[C@H]13)OCO4`: the activation in assay [1] is -1.17%. The Potency in assay [2] was 0.148 µM (active); in assay [4] it was 0.0417 µM (active); in assay [5], 0.0148 µM (active); in assay [6] it was 0.059 µM (active).
As for `CCOC(=O)O[C@]1(C(=O)OCCl)CC[C@H]2[C@@H]3CCC4=CC(=O)C=C[C@]4(C)[C@H]3[C@@H](O)C[C@@]21C`, the activation in assay [1] is -7.34%. For the same molecule, in assay [2], the Potency is 1.05 µM (active). For the same molecule, the Potency result in assay [3] and in assay [7] was “inactive” throughout.
With `CCN(c1ccccc1)c1cc(NC)[n+](C)c(C)n1`, the activation in assay [1] is 3.67%. Moreover, in assay [2], the viability is 117%. Also, the Potency result in assay [3], in assay [5], in assay [6] and in assay [7] was “inactive” each time.
Take `O=C1C[C@@H](c2ccc(O)cc2)Oc2cc(O)cc(O)c21`: the activation in assay [1] was -17.7%. Also, the viability in assay [2] was 109%. In addition, the Potency entry in assay [4], in assay [5], in assay [6] and in assay [7] was “inactive” in each case.

Values taken from PubChem BioAssay (NCATS).
